The record followed here is the supplement of paper PMC8726507.

Molecules are shown by their SMILES. A number with no mark means an inactive call.

The subject of the assay is Plasmodium falciparum NF54-HGL (transmission to Anopheles stephensi). As to the kind of experiment: percentage of barcode signal found in uninfected mosquitoes (transmission-blocking activity); higher = stronger blocking of transmission to mosquito, active = 80 or more. To be noted: 20 µM; gametocyte preincubation time 24 h; readout time post-feed 8 days. The procedure:
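The mixture was fed to Anopheles stephensi in 96-well plates as blood meals tagged with DNA-barcoded Asaia bacteria. Eight days later, mosquitoes were classed infected or uninfected by luminescence (mean + 5 SD of unfed controls). Barcodes were quantified by Luminex MagPlex-TAG in the pooled uninfected and infected Asaia cultures, background-corrected, and the score is % of barcode signal in uninfected mosquitoes = 100*Iu/(Iu+Ii).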
For the compound `CO[C@H]1/C=C/O[C@@]2(C)Oc3c(C)c(O)c4c(O)c(/c(=C/NN5CCN(C)CC5)c(O)c4c3C2=O)=N\C(=O)/C(C)=C\C=C/[C@H](C)[C@H](O)[C@@H](C)[C@@H](O)[C@@H](C)[C@H](OC(C)=O)[C@@H]1C`, the “percentage of barcode signal found in uninfected mosquitoes” value (“percentage of barcode signal found” below) was 20.2%. Under `CCC(C)NC(=O)c1ccc(NC(=O)C2(c3ccccc3)CCCC2)cc1` (stereo not given) stands 47.5%; under `Cc1cc(Nc2ccc(C(F)(F)F)cc2)n2ccnc2n1`, -1.06%. Under `CCc1nc2ccc(Cl)cn2c1C(=O)NCc1ccc(N2CCC(c3ccc(OC(F)(F)F)cc3)CC2)cc1` stands 32%; under `Nc1nccc2ccc(Oc3ccncc3)cc12`, 37.6%; under `CCCCCCCCCCCCCCCCOP(=O)([O-])OCC[N+](C)(C)C`, -0.352%. On to `CC(C)=CCC/C(C)=C\CNCCNC1C2CC3CC(C2)CC1C3` (stereo not given), for which the “percentage of barcode signal found” value is 81.8% (active). The figure for `Cc1nn(C)cc1C(C)Nc1nncc(-c2ccc(C(F)(F)F)cc2)n1` (stereo not given) is 89.3% (active). For the compound `Cc1cc(Cl)ccc1NC(=O)CCc1ccc(S(=O)(=O)NCC(C)C)cc1`, the “percentage of barcode signal found” value is 0.0223%. Under `O=C(Nc1c(O)cccc1-c1nc2c(C(=O)O)cccc2o1)c1cc(-c2ccccc2)on1` stands 20.8%. Regarding `CC1CCCN(C(=O)C(C)Nc2cc(Cl)ccc2N2CCOCC2)C1` (stereo not given), the “percentage of barcode signal found” value was 15.9%. As for `Cn1c(=O)c2c(S(C)(=O)=O)snc2n(C)c1=O`, the “percentage of barcode signal found” value was 21.4%.

With `CCCCOC(=O)Nc1cc2nc(C3CCCCC3)[nH]c2cc1N1CCCC1`, the “percentage of barcode signal found” value was 33.9%. Under `CC[P](CC)(CC)=[Au][S][C@H]1O[C@@H](COC(C)=O)[C@H](OC(C)=O)[C@@H](OC(C)=O)[C@@H]1OC(C)=O` stands 99% (active). `CC(c1cc(Cl)cc(Cl)c1)N(C)c1ncc2c(N)nc(N)nc2n1` (stereo not given): the “percentage of barcode signal found” value was 0.441%.
